TRPV1 PAM: potentiators of human vanilloid receptor 1 (TRPV1); hit rate 0.02% among 320,000; Q8NER1; potentiation, % at 8.33 µM; TRPV1-expressing cells, Fluo-8 calcium influx, capsaicin EC20 potentiation; in the data active = potentiation above about 80%; inconclusive = between about 30% and that limit; note: 0% is about no effect
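Cells expressing TRPV1 were dye-loaded with Fluo-8 and read kinetically: 10 s baseline, 3 min after compound (agonist portion), then 2 min after EC20 capsaicin (allosteric enhancer portion). Calcium-bound dye fluorescence at 480/520 nm.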
D1 ag: activates the human D1 dopamine receptor | AID 504660 | hit rate 1% among 360,000 | P21728 | activation, % at 2 µM | HEK293 T-REx D1 cells, calcium flux, agonist mode; in the data active = activation above about 30%; note: 0% is about no effect
Target sequence (P21728 whole entry, looked up): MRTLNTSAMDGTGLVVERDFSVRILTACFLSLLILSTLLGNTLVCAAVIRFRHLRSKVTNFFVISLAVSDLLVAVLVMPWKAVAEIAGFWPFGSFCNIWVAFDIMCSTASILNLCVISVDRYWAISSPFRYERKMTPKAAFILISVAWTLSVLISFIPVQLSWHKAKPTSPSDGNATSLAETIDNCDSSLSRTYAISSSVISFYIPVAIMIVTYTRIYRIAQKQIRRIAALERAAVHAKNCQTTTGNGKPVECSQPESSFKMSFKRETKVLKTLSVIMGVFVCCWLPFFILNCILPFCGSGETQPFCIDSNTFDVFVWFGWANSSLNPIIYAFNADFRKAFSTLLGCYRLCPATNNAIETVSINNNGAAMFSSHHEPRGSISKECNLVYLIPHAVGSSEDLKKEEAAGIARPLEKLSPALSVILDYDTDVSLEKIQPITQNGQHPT
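Inducible HEK293 T-REx D1 cells, force-coupled to calcium signalling, were plated at 4000 cells/well with tetracycline and held overnight at 30 C. After no-wash calcium dye loading, compound-evoked calcium rise over 180 s flagged agonists.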
D1 PAM: human D1 dopamine receptor positive modulation. P21728. HEK293 TREx D1 cells, calcium flux, dopamine EC20 potentiation. potentiation, % at 10 µM. hit rate 0.036% among 360,000; in the data active = potentiation above about 30%; note: 0% is about no effect
TRPV1 agonist: agonists of human vanilloid receptor 1 (TRPV1); hit rate 0.19% among 320,000; Q8NER1; activation, % at 8.33 µM; TRPV1-expressing cells, Fluo-8 calcium influx, agonist mode; AID 540275; in the data active = activation above about 80%; inconclusive = between about 30% and that limit; note: 0% is about no effect
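Cells expressing TRPV1 were dye-loaded with Fluo-8 and read kinetically: 10 s baseline, 3 min after compound (agonist portion), then 2 min after EC20 capsaicin (allosteric enhancer portion). Calcium-bound dye fluorescence at 480/520 nm.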
D1 antagonist: human D1 dopamine receptor antagonism. HEK293 TREx D1 cells, calcium flux, dopamine EC80; active compounds read low. activity change, negative = inhibition, % at 10 µM. hit rate 3.2% among 360,000; in the data active = activity change below about -30%; note: % is set by controls: 0 for no effect and ±100 for the full control effect
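Compound effects on dopamine-evoked calcium signalling were measured in tetracycline-induced HEK293 Trex D1 cells. Dopamine at EC80 followed a 180 s compound pre-read, and fluorescence was tracked kinetically for 180 s more.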
* marks the source's active call; other numbers are inactive results; ? = inconclusive; . = no result shown. Compounds with a hit are over-represented: about 4.2% of the library has one in this group of screens.

SMILES | TRPV1 PAM | D1 ag | D1 PAM | TRPV1 agonist | D1 antagonist
COc1ccccc1N1CCN(c2ncnc3c2cnn3C)CC1 | . | -1 | 1 | . | 11
COC(=O)c1ccc(OC)c(CN2CCCN(Cc3ccc(C)cc3)S2(=O)=O)c1 | . | 5 | -3 | . | -34*
CC(C)c1ccc(NC(=O)C2CCCN2S(=O)(=O)c2ccccc2F)cc1 (stereo unspecified) | -42 | 5 | -10 | 14 | -34*
Cc1nn(CC(=O)NCc2cc3ccccc3[nH]2)c(C)c1[N+](=O)[O-] | 16 | -2 | -18 | 1 | -41*
O=C(CSc1nc2ccccc2o1)Nc1nc(-c2ccccc2)c(-c2ccccc2)s1 | 10 | 0 | -9 | 1 | -90*
O=C(Nc1nc(-c2cccs2)cs1)C1=COCCO1 | 23 | 0 | -5 | -3 | -82*
COc1ccccc1CNC(=O)c1cc(C)nn1-c1ccccc1 | -7 | 1 | 0 | 3 | -1
COc1ccc(NC(=O)CN2CCN(Cc3ccc(F)cc3)S2(=O)=O)cc1Cl | . | 8 | -4 | . | -1
COc1ccccc1N1CCN(C(=O)c2cccc(S(=O)(=O)N3CCCCCC3)c2)CC1 | -6 | 3 | -5 | 8 | -42*
O=S(=O)(Nc1cc(Cl)ccc1-n1cncn1)c1cc(Br)ccc1Br | -9 | 21 | -10 | 0 | -33*
CC(=O)N1CCCC1c1nc2ccccc2n1Cc1ccccc1C (stereo unspecified) | . | 20 | -2 | . | -3
O=S(=O)(c1ccc(SCCOc2cccc(Br)c2)nc1)N1CCCC1 | -5 | 18 | 2 | 12 | -15
COc1cc(C(C(=O)NCC2CCCO2)N(C(=O)Cn2nnc3ccccc32)c2ccc(OC)c(OC)c2)ccc1O (stereo unspecified) | 12 | 0 | -4 | -1 | -80*
CCc1ccc(C(=O)Nc2cccc(-c3nc4cc(C(C)C)ccc4o3)c2)cc1 | . | 2 | -5 | . | -5
COc1cccc(CC2CC(=O)N(CCc3ccc4c(c3)OCO4)C2=O)c1 (stereo unspecified) | 16 | 34* | -5 | -3 | -22
O=C(NC1CCCC1)c1sc(=S)n2c1[nH]c(=O)c1ccccc12 | -2 | 29 | -8 | 2 | -4
COc1ccc(C(c2c(NC(C)=O)sc3c2CCCC3)N2CCN(CCO)CC2)cc1OC (stereo unspecified) | -3 | 6 | 2 | 0 | -11
OC1(c2ccc3c(c2)OCO3)CCN(Cc2ccccn2)CC1 | -2 | 1 | -4 | -7 | -40*
COc1cc(CNCCSc2nnnn2C)ccc1OCc1ccc(C)cc1 | . | 6 | -4 | . | -10
CCOc1ccc(CN(C(=O)c2nc(SC)ncc2Cl)C2CCS(=O)(=O)C2)cc1 (stereo unspecified) | . | -2 | -1 | . | 4
CC(C)CC(=O)NC(Nc1ccc([N+](=O)[O-])cc1)C(Cl)(Cl)Cl (stereo unspecified) | -15 | 25 | -3 | 25 | -40*
COCCCNC(=O)c1cc(=O)n(Cc2ccc(Cl)cc2)c2ccccc12 | 20 | 5 | 0 | -14 | -31*
Cc1ccc(C)c(N2CCN(C(=O)C3CCN(C(=O)c4cc5sccc5n4C)CC3)CC2)c1 | . | 6 | 1 | . | -65*
CCOCCCNC(=O)c1cn(C)c2ccc(S(=O)(=O)N3CCCC3)cc2c1=O | 6 | 4 | -3 | 2 | 10
CN1CCN(C(CNC(=O)Nc2ccc(Cl)cc2)c2ccc(F)cc2)CC1 (stereo unspecified) | 20 | 2 | -14 | 4 | -14
SMILES | TRPV1 PAM | D1 ag | D1 PAM | TRPV1 agonist | D1 antagonist
CCOc1ccc(CCNC(=O)CCCc2nnc3n(CC(C)C)c(=O)c4sccc4n23)cc1 | . | 2 | -4 | . | -4
Cc1ccc(CNC(=O)c2cc3c(=O)n(C)c4ccccc4c3n2C)o1 | 5 | -1 | . | -3 | -45*
Cc1cc(C)n(-c2ccc(C(=O)Nc3ccccn3)cc2)n1 | ? | 3 | -4 | 2 | 7
Cc1ccc(C(=O)Nc2ccc3nc(SCC(=O)N4CCc5ccccc54)sc3c2)cc1 | . | 4 | -1 | . | -5
CN1/C(=C\C=N\O)C(C)(C)c2ccccc21 | -2 | -1 | 2 | -1 | 5
CC(C)C(=O)Nc1cccc(NC(=O)c2cccc(Br)c2)c1 | 0 | 5 | -11 | -6 | -32*
Cc1cccc(NC(=O)CSc2nc(-c3cccs3)cc(C(F)(F)F)c2C#N)c1 | . | 12 | 1 | . | 4
O=S(=O)(NCCN1CCOCC1)c1cc(Cl)c(Cl)cc1Cl | ? | 6 | -5 | 2 | -31*
CCOc1ccc(NC(=O)CSc2nc3ccsc3c(=O)n2C(C)CC)cc1 (stereo unspecified) | . | 1 | 0 | . | 46
CCC(C)NC(=S)N1CCN(C(c2ccccc2)c2ccccc2)CC1 (stereo unspecified) | -1 | 0 | -4 | ? | -31*
CN(CCC#N)C(=S)NC(=O)c1ccc(S(=O)(=O)N2CCOCC2)cc1 | 2 | 4 | -12 | 2 | 4
Clc1ccc(OCCSCc2nc3ccccc3[nH]2)cc1 | 0 | 21 | -4 | -4 | -49*
O=C(Cc1ccccc1)Nc1sc2c(c1C(=O)Nc1ccc(Cl)cc1)CCCC2 | -14 | 6 | 6 | ? | 28
CCN1CCN(CCCOc2ccccc2-c2ccccc2)CC1 | -17 | 17 | -4 | -2 | -9
Cn1nc(C(=O)NCc2ccccc2)c2c1-c1ccccc1SC2 | . | 4 | 0 | . | -9
COc1ccc(S(=O)(=O)NCc2cccnc2)cc1Br | 11 | 15 | -6 | 1 | -32*
CCOc1ccccc1NC(=O)c1c2c(nc3ccccc13)C(=O)N(C1CCCCC1)C2 | . | 1 | -4 | . | 14
COc1cccc(-n2ccnc2SCC(=O)Nc2c(C)cc(C)cc2C)c1 | . | 4 | -2 | . | 1
CCOC(=O)c1ccc(NC(=O)Nc2ccon2)cc1 | 0 | 9 | -2 | 5 | -11
COc1ccccc1CNC(=O)c1ccc(CS(=O)(=O)c2ccc(C)cc2)o1 | -33 | 12 | -4 | 8 | -50*
CCCn1c(N)c(N(CCOC)C(=O)c2ccccc2)c(=O)[nH]c1=O | -11 | 5 | 0 | 3 | -36*
CCc1ccccc1NC(=O)[C@H](Cc1ccccc1)N1Cc2ccccc2C1=O | . | 3 | -1 | . | -5
O=C1NC(c2ccc(Br)cc2)Nc2ccccc21 (stereo unspecified) | 3 | -2 | -4 | 3 | -32*
Cc1ccc(C)c(N2CCN(S(=O)(=O)c3c(C)noc3/C=C/N(C)C)CC2)c1 | -1 | 4 | -8 | 23 | 9
CC(C)(C)C1CCc2c(sc3nc(-c4cc5cc(Br)ccc5oc4=O)[nH]c(=O)c23)C1 (stereo unspecified) | . | 0 | -1 | . | -8
